Experiment [1] in a line: qHTS assay to identify aromatase inhibitors - cell viability counter screen (AID 743084).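 Also: cells stimulated with testosterone during compound exposure; nearly all actives have a fitted effect of over 55% in size.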 Also: potency is read from the fitted curve at half-maximal effect.
Experiment [2] has as its target Aryl hydrocarbon receptor (Homo sapiens) (UniProt P35869). The experiment in a line: qHTS assay to identify small molecule that activate the aryl hydrocarbon receptor (AhR) signaling pathway (AID 743085). Also: nearly all actives have a fitted effect of over 15% in size. Also: potency is read from the fitted curve at half-maximal effect.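 As to activation: HG2L7.5c1 human HepG2 liver cells with stably integrated DRE-driven firefly reporter; series mostly up to about 70 µM.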 An outline of the steps:
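HepG2 cells (HG2L7.5c1) stably carrying a firefly luciferase reporter driven by 20 dioxin responsive elements were exposed to compound for 24 h at 37C after a 5 h settling period; luminescence rise (ONE-Glo) indicated activation.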

A short description of experiment [3]: qHTS assay to identify small molecule that activate the aryl hydrocarbon receptor (AhR) signaling pathway - cell viability counter screen (AID 743086).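 Also: HepG2 liver cells carrying the AhR DRE luciferase reporter; series mostly up to about 70 µM; nearly all actives have a fitted effect of over 45% in size.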 The method, boiled down:
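HepG2-AhR-luc (HG2L7.5c1) cells, 4000/well, were preincubated 5 h at 37C, exposed to compound in qHTS format for 24 hr at 37C, then given CellTiter-Fluor for 30 min; viability was read as fluorescence in the reporter wells.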

Experiment [4] deals with Peroxisome proliferator-activated receptor gamma (Homo sapiens) (UniProt P37231). Description: qHTS assay to identify small molecule agonists of the peroxisome proliferator-activated receptor gamma (PPARg) signaling pathway (AID 743094; active = well fitted activation curve with a large enough effect in the signal ratio in the repeat runs, not every such curve was filed as active; the % refers to the signal ratio). An outline of the steps:
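Agonist activity was taken from a beta-lactamase reporter (FRET substrate, 1 h at room temperature) in HEK293H cells carrying a PPARg UAS-bla construct. Compounds in DMSO were incubated 17 h at 37C after a 5 h cell pre-incubation.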

A short description of experiment [5]: qHTS assay to identify small molecule antagonists of the peroxisome proliferator-activated receptor gamma (PPARg) signaling pathway - cell viability counter screen (AID 743194). Also: nearly all actives have a fitted effect of over 55% in size. An outline of the steps: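 PPARg-UAS-bla HEK293H cells were plated, rested 5 h at 37 C, then treated with compounds plus rosiglitazone (50 nM final) for 17 h at 37 C; viability was then read by CellTiter-Glo luminescence after 30 min at room temperature.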

Experiment [6] in a line: qHTS assay for small molecule agonists of the antioxidant response element (ARE) signaling pathway (AID 743202; active = well fitted activation curve with a large enough effect in the signal ratio in the repeat runs, not every such curve was filed as active; the % refers to the signal ratio; also: potency is read from the fitted curve at half-maximal effect). An outline of the steps: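 Steps: seed ARE-bla HepG2 cells (2,000/well); incubate 5 h at 37 C; add compounds by pin tool; incubate 16 h at 37 C; add FRET substrate; read fluorescence after 2 h at RT.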
A short description of experiment [7]: qHTS assay for small molecule agonists of the antioxidant response element (ARE) signaling pathway - cell viability counter screen (AID 743203; calls by dose curve; also: nearly all actives have a fitted effect of over 55% in size). The method, boiled down:
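Viability counter screen: CellTiter-Glo luminescence, read after 30 min at room temperature, in ARE-bla HepG2 wells. Compound exposure lasted 16 h at 37C/5% CO2, following a 5 h pre-incubation of the cells after plating.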

Experiment [8] is described as follows: qHTS assay for small molecule activators of the heat shock response signaling pathway - cell viability counter screen (AID 743209). Also: nearly all actives have a fitted effect of over 50% in size. An outline of the steps:
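Cytotoxicity counter screen run in the same wells as the heat-shock bla reporter assay: HeLa HSE-bla cells, 5 h compound exposure at 37 C, viability read by CellTiter-Glo luminescence.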

Experiment [9] concerns the target Peroxisome proliferator-activated receptor gamma (Homo sapiens) (UniProt P37231). Description: qHTS assay to identify small molecule antagonists of the peroxisome proliferator-activated receptor gamma (PPARg) signaling pathway (AID 743191; calls by dose curve; also: series mostly up to about 63 µM; nearly all actives have a fitted effect of over 30% in size). An outline of the steps:
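GeneBLAzer PPARg UAS-bla HEK293H cells carrying a UAS-driven beta-lactamase reporter were plated at 3000 cells/well, preincubated 5 h at 37C, then given compound for 17 h at 37C; LiveBLAzer B/G FRET substrate was read after 1 h at room temperature.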

The nature of experiment [10]: qHTS assay for small molecule activators of the heat shock response signaling pathway (AID 743210; active = well fitted activation curve with a large enough effect in the signal ratio in the repeat runs, with a control signal flat, not every such curve was filed as active; the % refers to the signal ratio;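 also: HeLa cells with beta-lactamase reporter driven by heat shock elements; series mostly up to about 63 µM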). An outline of the steps:
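Activation of heat shock element-controlled beta-lactamase expression is measured in HeLa cells by LiveBLAzer FRET fluorescence, with compound exposure lasting 5 h at 37 C and substrate loading 2.5 h at room temperature.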

Inconclusive results are not listed. Unmarked numbers belong to inactive results. Activity calls are given as the source filed them. Unless noted, calls follow the shape of the dose curve; as a rule, active = well fitted curve in the direction sought with a large enough effect in the repeat runs; inconclusive = weak or mixed curves; inactive = no such curve, though single readings can be large; an effect the other way counts as inactive or inconclusive.

Chain of Peroxisome proliferator-activated receptor gamma (Homo sapiens) (P37231 whole entry, looked up): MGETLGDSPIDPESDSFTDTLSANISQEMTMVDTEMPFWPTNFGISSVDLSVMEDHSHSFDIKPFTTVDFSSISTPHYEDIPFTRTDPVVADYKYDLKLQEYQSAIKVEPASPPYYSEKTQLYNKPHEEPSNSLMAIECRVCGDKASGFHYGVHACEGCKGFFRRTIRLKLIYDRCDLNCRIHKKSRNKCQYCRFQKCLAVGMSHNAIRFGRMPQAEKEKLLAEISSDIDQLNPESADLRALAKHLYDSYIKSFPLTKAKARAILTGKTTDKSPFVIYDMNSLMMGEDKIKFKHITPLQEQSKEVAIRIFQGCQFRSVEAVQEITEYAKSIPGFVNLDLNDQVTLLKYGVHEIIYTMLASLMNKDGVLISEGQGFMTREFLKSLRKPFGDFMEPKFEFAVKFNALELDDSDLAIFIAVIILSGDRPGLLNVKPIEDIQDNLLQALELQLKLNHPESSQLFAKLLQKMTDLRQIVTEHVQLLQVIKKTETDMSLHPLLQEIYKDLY
Chain of Aryl hydrocarbon receptor (Homo sapiens) (P35869 whole entry, looked up): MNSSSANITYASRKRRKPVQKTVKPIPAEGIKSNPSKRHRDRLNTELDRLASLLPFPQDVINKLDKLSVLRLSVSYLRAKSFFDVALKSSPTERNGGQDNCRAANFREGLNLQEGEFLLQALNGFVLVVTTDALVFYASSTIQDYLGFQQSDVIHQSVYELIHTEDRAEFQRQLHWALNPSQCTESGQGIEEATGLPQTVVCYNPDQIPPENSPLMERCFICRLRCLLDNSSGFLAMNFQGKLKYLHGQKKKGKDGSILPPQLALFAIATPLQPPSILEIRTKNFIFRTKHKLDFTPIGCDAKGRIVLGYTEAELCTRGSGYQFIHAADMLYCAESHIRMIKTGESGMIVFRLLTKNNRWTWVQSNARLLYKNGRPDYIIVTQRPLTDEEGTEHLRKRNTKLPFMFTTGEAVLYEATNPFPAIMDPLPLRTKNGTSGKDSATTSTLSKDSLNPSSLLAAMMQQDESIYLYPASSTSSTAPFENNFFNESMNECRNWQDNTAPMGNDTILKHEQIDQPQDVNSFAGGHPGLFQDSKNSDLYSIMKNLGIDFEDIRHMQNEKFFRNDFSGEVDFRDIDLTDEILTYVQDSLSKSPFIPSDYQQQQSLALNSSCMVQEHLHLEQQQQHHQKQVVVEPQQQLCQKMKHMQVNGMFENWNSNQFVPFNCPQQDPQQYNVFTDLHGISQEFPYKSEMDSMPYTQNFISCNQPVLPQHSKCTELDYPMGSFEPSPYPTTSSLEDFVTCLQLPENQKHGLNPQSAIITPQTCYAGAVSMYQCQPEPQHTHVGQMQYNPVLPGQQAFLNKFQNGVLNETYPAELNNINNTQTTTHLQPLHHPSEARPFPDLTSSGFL

Regarding `CCCC[C@H]1CN(CC2CCOCC2)C(=O)OC12CCN(C1(C)CCN(C(=O)c3c(C)ncnc3C)CC1)CC2`, the Potency result in experiment [1], in experiment [2], in experiment [3], in experiment [4], in experiment [5] and in experiment [6] was “inactive” in each case. The Potency result in experiment [7] and in experiment [8] was “inactive” throughout.
Take `CC(C)(C)c1cc(CO)cc(C(C)(C)C)c1O`: the Potency entry in experiment [1], in [2], in experiment [3], in experiment [4], in experiment [9] and in experiment [7] was “inactive” in each case. For the same molecule, the Potency result in experiment [8] was “inactive”. The Potency in [6] was 31.2 µM (active). Also, in experiment [10], the molecule was classed as inactive.
`CN1CCC(OC(c2ccccc2)c2ccccc2)CC1`: the Potency entry in [1], in [2], in experiment [3], in [4], in experiment [5] and in experiment [6] was “inactive” throughout. Besides, the Potency entry in [7] and in experiment [8] was “inactive” each time. In addition, the molecule was classed as inactive in experiment [10].
`CN(C)CCCOc1nn(Cc2ccccc2)c2ccccc12`: the Potency result in experiment [1], in [2], in experiment [3], in experiment [4], in experiment [5] and in experiment [7] was “inactive” in each case. Further, the Potency result in experiment [8] is “inactive”. The result in experiment [10] was inactive.
For the molecule `FC(F)(F)C(F)(F)C(F)(F)C(F)(F)C(F)(F)C(F)(F)CCI`, the Potency entry in experiment [1], in experiment [2], in experiment [3], in [4], in experiment [5] and in experiment [6] was “inactive” each time. Further, the Potency entry in experiment [7] and in [8] was “inactive” throughout. Further, in experiment [10], the outcome was inactive.
As for `O=C=NC1CCC(CC2CCC(N=C=O)CC2)CC1` (configuration not stated), the Potency entry in experiment [1], in experiment [2], in [3], in experiment [4], in experiment [5] and in experiment [6] was “inactive” in each case. Further, the Potency entry in experiment [7] and in experiment [8] was “inactive” throughout.
As for `CC(=O)OCCc1ccccc1`, the Potency entry in experiment [1], in [2], in experiment [3], in experiment [4], in [5] and in experiment [6] was “inactive” each time. Also, the Potency entry in experiment [7] and in experiment [8] was “inactive” each time. Further, the molecule was called inactive in experiment [10].
In the case of `C#CCOC(=O)[C@@H](C)Oc1ccc(Oc2ncc(Cl)cc2F)cc1`, the Potency entry in experiment [1], in [2], in experiment [3], in experiment [4], in [5] and in experiment [7] was “inactive” in each case. Besides, the Potency result in [8] is “inactive”.
As for `CCCCCCCCCC(=O)OCC`, the Potency result in experiment [1], in [2], in experiment [3], in experiment [4], in [5] and in [6] was “inactive” each time. Further, the Potency result in [7] and in experiment [8] was “inactive” in each case. Also, the molecule was classed as inactive in experiment [10].
For the molecule `O=C(NN1CCCC1)NS(=O)(=O)c1ccc(Cl)cc1`, the Potency entry in experiment [1], in experiment [2], in experiment [3], in [4], in experiment [9] and in experiment [6] was “inactive” each time. Besides, the Potency result in experiment [8] is “inactive”. The molecule was classed as inactive in [10].
On to `CC(C)=CCCC(C)CC=O` (configuration not stated), for which the Potency result in [1], in [2], in [3], in experiment [4], in experiment [5] and in experiment [6] was “inactive” throughout. In addition, the Potency entry in experiment [7] and in [8] was “inactive” throughout.
`CCCCCCOC(=O)CCC`: the Potency result in [1], in experiment [2], in experiment [3], in experiment [4], in experiment [5] and in [6] was “inactive” in each case. Also, the Potency entry in experiment [7] and in [8] was “inactive” throughout. The call in experiment [10] was inactive.
Consider `Nc1nc(N)c(-c2ccccc2)s1`, for which the Potency entry in [1], in [2], in experiment [3], in experiment [4], in [9] and in experiment [6] was “inactive” in each case. Further, the Potency entry in experiment [7] and in experiment [8] was “inactive” in each case. Further, the result in [10] was inactive.
On to `Cl/C(=C\n1cncn1)c1ccc(Cl)cc1Cl`, for which the Potency entry in [1], in experiment [2], in [3], in [4], in experiment [5] and in [7] was “inactive” in each case. Further, the Potency result in experiment [8] was “inactive”. In experiment [10], the molecule was called inactive.
In the case of `CCCCOC(=O)/C=C\C(=O)OCCCC`, the Potency entry in experiment [1], in experiment [2], in experiment [3], in [4], in [5] and in experiment [7] was “inactive” each time. Also, the Potency entry in experiment [8] is “inactive”.
Regarding `COc1ccccc1OC(=O)Oc1ccccc1OC`, the Potency result in experiment [1], in experiment [2], in experiment [3], in experiment [4], in [5] and in experiment [6] was “inactive” each time. For the same molecule, the Potency entry in [8] was “inactive”. For the same molecule, the molecule was called inactive in [10].
For `CCOC(=S)SSC(=S)OCC`, the Potency result in [1], in experiment [2], in [3], in experiment [4], in experiment [5] and in experiment [6] was “inactive” in each case. The Potency result in [7] and in experiment [8] was “inactive” throughout. Besides, the call in experiment [10] was inactive.
`Cc1cc(O)ccc1N`: the Potency in [1] is 54.8 µM (active); in experiment [2], 61.4 µM (active); in experiment [6] it was 21.8 µM (active). For the same molecule, the Potency result in [3], in [4], in [5], in [7] and in experiment [8] was “inactive” each time.
In the case of `O=C(O)C1CCC(C(=O)O)CC1` (configuration not stated), the Potency entry in experiment [1], in experiment [2], in [3], in experiment [4], in experiment [5] and in [6] was “inactive” in each case. Besides, in experiment [8], the Potency entry is “inactive”. The call in experiment [10] was inactive.
On to `CCCCOCCOCCOCCOCCO`, for which the Potency entry in [1], in [2], in [3], in experiment [4], in experiment [5] and in [6] was “inactive” each time. Moreover, the Potency result in [7] and in experiment [8] was “inactive” in each case. Further, the molecule was called inactive in [10].
In the case of `CC(=O)O[C@@H]1C(=O)O[C@@H]2[C@H]1OC(=O)[C@@H]2OC(C)=O`, the Potency entry in experiment [1], in experiment [2], in [3], in experiment [4], in experiment [5] and in experiment [7] was “inactive” in each case. Moreover, in experiment [8], the Potency result is “inactive”. Besides, in experiment [6], the Potency was 10.6 µM (active). The outcome in [10] was inactive.
With `CCOC(=O)CC(C)C`, the Potency entry in experiment [1], in experiment [2], in experiment [3], in experiment [4], in [9] and in experiment [6] was “inactive” in each case. Further, the Potency entry in [7] and in experiment [8] was “inactive” throughout. In addition, in [10], the molecule was called inactive.
With `CCCCc1cc2ccccc2c(OCCN(C)C)n1`, the Potency entry in experiment [1], in experiment [2], in experiment [3], in [4], in [5] and in [6] was “inactive” throughout. Further, in [8], the Potency entry is “inactive”. The molecule was classed as inactive in experiment [10].
As to `N[C@H]1C(O)O[C@H](CO)[C@H](O)[C@@H]1O` (some centres not stated), the Potency result in experiment [1], in experiment [2], in experiment [3], in experiment [4], in experiment [5] and in experiment [6] was “inactive” each time. Further, the Potency entry in experiment [7] and in experiment [8] was “inactive” each time. Moreover, in [10], the outcome was inactive.
